Screens from PubChem BioAssay.
12-LOX inh – blocks human arachidonate 12S-lipoxygenase. purified 12hLO, xylenol orange hydroperoxide absorbance. Potency, µM (doses to about 108 µM), without a hit: at the highest dose activity change, negative = inhibition, usual class: inhibitors. 580,000 tested, 1.1% active; also: potency is read from the fitted curve at half-maximal effect
Target sequence (P18054 whole entry, looked up): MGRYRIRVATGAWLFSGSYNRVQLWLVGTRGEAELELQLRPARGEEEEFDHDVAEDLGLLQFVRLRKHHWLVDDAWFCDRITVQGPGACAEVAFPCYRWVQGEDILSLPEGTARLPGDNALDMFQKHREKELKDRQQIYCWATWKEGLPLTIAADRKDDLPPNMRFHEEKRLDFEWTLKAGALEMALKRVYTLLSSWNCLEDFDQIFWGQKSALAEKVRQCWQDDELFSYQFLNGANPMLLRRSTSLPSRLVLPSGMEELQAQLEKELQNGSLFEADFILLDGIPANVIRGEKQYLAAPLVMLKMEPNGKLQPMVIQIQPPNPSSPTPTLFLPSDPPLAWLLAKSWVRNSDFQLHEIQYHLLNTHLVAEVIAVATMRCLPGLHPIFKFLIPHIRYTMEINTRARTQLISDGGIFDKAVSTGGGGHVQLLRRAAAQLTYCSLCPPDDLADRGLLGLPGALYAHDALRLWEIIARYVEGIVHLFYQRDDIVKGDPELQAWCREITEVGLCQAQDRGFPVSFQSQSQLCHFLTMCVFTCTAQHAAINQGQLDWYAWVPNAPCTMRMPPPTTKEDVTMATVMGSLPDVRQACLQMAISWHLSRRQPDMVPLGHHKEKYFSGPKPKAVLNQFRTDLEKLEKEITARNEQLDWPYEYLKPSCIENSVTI
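Hydroperoxide product was detected by ferrous iron/xylenol orange as the 573 to 405 nm absorbance ratio. Arachidonic acid at 40 uM (final) was turned over for 30 min at room temperature by 150 nM human 12hLO, pH 7.0 Hepes buffer, after 15 min compound preincubation.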
HT1080 IDH1KD tx – toxicity to HT-1080 IDH1 knockdown cells (counter line). HT-1080 IDH1 knockdown viability, ATP luminescence, 48 h. Potency, µM (titrated, usually from 46.1 µM), for the others: top-dose activity, negative = toxicity, most hits filed as cytotoxic. 360,000 tested, 2% active. AID 686971;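 also: potency is read from the fitted curve at half-maximal effect; 0% = DMSO wells and -100% = cell-free medium wells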
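Luminescent ATP read-out (CellTiter-Glo, 10 min at room temperature) after 48 h compound exposure at 37 °C gave viability of IDH1-knockdown HT-1080 cells. Activity was normalised to DMSO and cell-free wells, then fitted as concentration-response curves.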
HT1080NT lethal – kills 2HG-producing HT-1080-NT fibrosarcoma cells. HT-1080-NT fibrosarcoma viability, CellTiter-Glo ATP luminescence, 48 h. Potency, µM (highest dose often 46.1 µM), without a hit: at the top dose activity, negative = less viability, most hits filed as cytotoxic. 360,000 tested, 1.6% active. AID 686970;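 also: NT is the 2HG producing partner of a matched IDH1 knockdown line; potency is read from the fitted curve at half-maximal effect; 0% = DMSO-treated cells and -100% = media-only wells without cells; nearly all actives have a fitted effect of over 55% in size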
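Toxicity toward the 2HG-producing NT line was scored as %Activity, normalised to DMSO and no-cell wells, from CellTiter-Glo luminescence after 48 hours' treatment.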
IL-1B inflam inh – blocks inflammasome-driven IL-1 beta release; THP-1 LPS/ATP IL-1B secretion, AlphaLISA, 16 h; active compounds read low; AID 743279; activity change, % at 57.5 µM; 360,000 tested, 4.7% active; in the data active = activity change below about -50%; inconclusive = mostly about -30% to -49%
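THP-1 cells pretreated 1 hr with compounds (up to 57.5 uM final), then stimulated with LPS (250 ng/mL final) plus ATP (1.25 mM final); secreted IL-1B measured by AlphaLISA after 16 hr, decreased signal indicating inhibition.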
TDP1 cell CPT – growth inhibition of DT40 Tdp1-/-;hTDP1 cells with camptothecin (screen for TDP1 inhibitors) | chicken DT40 Tdp1-/-;hTDP1 cells + 20 nM CPT, ATP luminescence, 48 h | 420,000 tested, 12% active | Potency, µM (top dose mostly 46.2 µM), without a hit: top-dose activity change, negative = growth inhibition, usual class: inhibitors | AID 686979; also: potency is read from the fitted curve at half-maximal effect; nearly all actives have a fitted effect of over 55% in size
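Chicken DT40 Tdp1-/- cells complemented with human TDP1, 400 cells/well, exposed to compounds plus 20 nM camptothecin for at least 48 h at 37 C; viability read as ATP content by CellTiter-Glo luminescence.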
DT40 TDP1 no CPT – qHTS for Inhibitors of human tyrosyl-DNA phosphodiesterase 1 (TDP1): qHTS in cells in absence of CPT. Potency, µM (series often up to 46.2 µM), inactives show at the highest dose activity change, negative = growth inhibition, actives largely listed as inhibitors. AID 686978, 2013. 420,000 tested, 15% active. DT40 Tdp1-/- hTDP1 cells, no CPT, ATP luminescence, 48 h; also: potency is read from the fitted curve at half-maximal effect; nearly all actives have a fitted effect of over 55% in size
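Seeded 400 DT40-hTDP1 cells/well (vehicle DMSO, no 20 nM CPT); pinned compounds; ≥48 hr at 37 °C; CellTiter-Glo luminescence as viability measure.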
An asterisk follows results filed as active; ? = inconclusive; · = no result given; [ ] = remark or other dose. The sample as a whole holds a higher share of hits than the screen did. Unless noted, calls follow the shape of the dose curve; as a rule, active = well fitted curve in the direction sought with a large enough effect; inconclusive = small, poorly fitted or top-dose-only effect, or another doubt; inactive = no such curve, though single readings can be large; an effect the other way counts as inactive or inconclusive. Unless noted, % is scaled to controls: 0 for no effect and ±100 for the full control effect.

SMILES | 12-LOX inh | HT1080 IDH1KD tx | HT1080NT lethal | IL-1B inflam inh | TDP1 cell CPT | DT40 TDP1 no CPT
O=C(CN1CCCN(Cc2ccc(F)cc2)S1(=O)=O)Nc1ccc2c(c1)OCCO2 | -19% | · | · | · | -3% | -16%
O=C(c1ccccc1F)N1CCC2(CC1)COc1ccccc1CN2 | 28%[176 µM] | · | · | · | · | ·
CC(C)(C)c1ncc(-c2ccccc2)[nH]1 | 4%[12.5 µM] | · | · | · | · | ·
COc1ccc(CCNc2ncnc3c2c(C)c(C)n3CCO)cc1OC | ? | 1% | 6% | -1 | 21µM* | 8.2µM*
CC(C)(CNC(=O)c1sc2cc(Cl)ccc2c1Cl)N1CCOCC1 | -17% | 1% | -10% | ? | 16µM* | 16µM*
C=CCN1C(=O)/C(=C/c2ccc(OC(C)=O)c(OCC)c2[N+](=O)[O-])SC1=S | ? | 21µM* | 9.2µM* | -76* | ? | ?
Cc1ccc(NC(=O)Cn2cnnc2C#N)cc1Cl | -3% | · | · | · | · | ·
O=C(NNC(=O)c1cccs1)c1ccccn1 | 12% | ? | ? | 5 | 16µM* | ?
C[C@@]12C(=O)Nc3cc(F)c(F)cc3C(=O)N1[C@H]1c3ccccc3OC[C@@H]1[C@@H]2c1ccccc1 | ? | -25% | -25% | -63* | ? | 18µM*
CCOC(=O)C1CCN(S(=O)(=O)c2ccc3[nH]c4c(c3c2)CCCC4)CC1 | 12% | 25% | -11% | 44 | ? | -19%
CCC1Oc2ccc(NC(=O)Cc3cccs3)cc2CN(C2CCCc3ccccc32)C1=O (stereo not drawn) | 47% | · | · | · | · | ·
COc1ccc(N(C(=O)c2snc(C(N)=O)c2N)C(C(=O)NC2CCCC2)c2ccc(F)cc2)c(OC)c1 (stereo not drawn) | -2% | -29% | -24% | 8 | -28% | ?
CCCCN1CCCCC1CNc1ccc2nnnn2n1 (stereo not drawn) | -2% | · | · | · | · | ·
CCO[C@@H]1OC(C(=O)NCc2nc3ccccc3[nH]2)=C[C@H](c2cn(C(C)=O)c3ccccc23)[C@H]1CCCO | 24% | -9% | -10% | ? | ? | 16µM*
CCc1ccccc1NC(=O)N1CCCC(Cn2cnc3cccnc32)C1 (stereo not drawn) | 13% | · | · | · | · | ·
O=C(C(=Cc1ccccc1)c1ccccc1)c1ccccc1 | 0% | -14% | -16% | ? | ? | ?
COc1cc(S(=O)(=O)N2CCN=C2c2ccccc2)ccc1F | -4% | ? | ? | 3 | ? | 23µM*
CN1C(=O)CCc2cc(NC(=O)Cc3ccccc3Cl)ccc21 | 6% | · | · | · | · | ·
O=C1OC(/C=C/c2ccc(Cl)cc2)=NC/1=C/c1ccco1 | 40µM* | 7% | 2% | 14 | -21% | -3%
COc1ccc(CCC(=O)N2Cc3ccccc3OC3(CCN(C)CC3)C2)cc1 | 10% | · | · | · | · | ·
Cn1cc(-c2nc3cnc(N4CCNCC4)nc3n(C3CC3)c2=O)c2ccccc21 | ? | · | · | · | 13µM* | 5.8µM*
CCCn1c(N)c(C(=O)COc2ccc(Br)cc2F)c(=O)n(C)c1=O | -2% | -8% | -10% | 10 | 15µM* | ?
COc1ccc(C(=O)Nc2ccc3nc(SCC(=O)N4CCOCC4)sc3c2)cc1 | -13% | · | · | · | ? | ?
CC1CCCC(C)N1/N=C/c1ccc(O)c(O)c1 (stereo not drawn) | ? | 1% | -11% | 52 | -17% | 23µM*
CCOc1ccc(S(=O)(=O)Nc2cc3c(C(=O)OC)c(COC)oc3c3ccccc23)cc1 | -11% | · | · | · | 5.2µM* | 3.7µM*
SMILES | 12-LOX inh | HT1080 IDH1KD tx | HT1080NT lethal | IL-1B inflam inh | TDP1 cell CPT | DT40 TDP1 no CPT
O=S(=O)(NCCN1CCOCC1)c1ccc2ccccc2c1 | ? | -6% | 2% | -17 | -22% | ?
O=C(NCc1ccco1)C(c1ccccc1)N(C(=O)Cc1cccs1)c1ccccc1F (stereo not drawn) | -35% | 2% | 14% | ? | ? | 26µM*
CCN(Cc1ccccc1)C(=O)CCc1nc(C2CCCN2S(C)(=O)=O)no1 (stereo not drawn) | 9% | · | · | · | · | ·
CC(=O)Nc1ccc(S(=O)(=O)N2CCN=C2SCc2ccccc2C)cc1 | -10% | -2% | -3% | -3 | ? | 16µM*
CCOC(=O)c1ccc(NC(=S)NCc2ccc(S(N)(=O)=O)cc2)cc1 | -2% | 2% | 1% | -27 | -12% | 11%
Cc1ccc(S(=O)(=O)N/N=C/c2ccccc2O)cc1 | 11% | 6% | -7% | 50 | -17% | 8%
CC(C)C1C(=O)N(Cc2cn(CCC3OCCO3)nn2)CCS(=O)(=O)N1Cc1ccc(-c2ccc(F)cc2)cc1 (stereo not drawn) | 3% | -22% | -18% | -4 | ? | ?
Clc1ccc(-c2noc(-c3ccncc3)n2)cc1 | 6% | · | · | · | · | ·
CC(C)(C)c1ccccc1NC(=O)c1ccccc1F | -3% | · | · | · | · | ·
Clc1ccc(CN2CCC(c3ccccc3)CC2)cc1 | -18% | -2% | -1% | 2 | ? | ?
CCc1ccccc1N(C)C(=O)C1CCCN(c2ncnc3c2nc2n3CCCCC2)C1 (stereo not drawn) | -10% | · | · | · | 18µM* | 4.1µM*
CC(C)NC(=O)CCCN1C(=O)COc2ccc(C(=O)COc3ccccc3Cl)cc21 | 40% | · | · | · | · | ·
COc1ccc(N(C(=O)c2snc(C(N)=O)c2N)C(C(=O)NCC2CCCO2)c2ccc(C)o2)cc1OC (stereo not drawn) | 1% | 6% | -1% | 5 | ? | 18µM*
Cc1ccc(CN2CCSc3ccc(C(=O)NCc4ccco4)cc32)cc1 | -16% | ? | -9% | ? | ? | ?
COc1ccccc1C1SCCN1S(=O)(=O)c1cccc(C(F)(F)F)c1 (stereo not drawn) | -15% | -23% | -4% | ? | -5% | 16µM*
